Source: PubChem (National Center for Advancing Translational Sciences (NCATS))
ASM inhibitor – inhibitors of human secretory acid sphingomyelinase; P17405; placental ASM, HMU-PC fluorogenic substrate, 60 min; Potency, µM (highest dose often 57.5 µM), without a hit: at the top dose activity change, negative = inhibition, hits mostly inhibitors; 0.006% of 340,000 active; AID 504937; note: potency is the fitted concentration of half-maximal effect
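HMU-PC0 cleavage (9 uM final) by human placental ASM, 60 min at 37 °C following 10 min compound exposure at RT; stopped at pH 10, fluorescence Ex 386/Em 447 nm.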
hERG WT inh – blocks the wildtype human KCNH2 potassium channel; Q12809; U2OS, BacMam KCNH2, thallium flux FluxOr; hits give low values; activity change, % at 1.84 µM; 0.37% of 340,000 active;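 active = maximum activity change below -70%; inconclusive = maximum activity change between -70% and -50%; inactive = maximum activity change above -50%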; note: % is set by controls: 0 for no effect and ±100 for the full control effect
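U2OS cells were transduced with wild-type KCNH2 virus (2.03 x 10^8 / mL) for 4 h at room temperature, then cultured overnight at 37 C. Thallium flux was read with FluxOr dye. Rate constants were normalized to DMSO controls.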
Apoferritin bind – binds horse apoferritin like a general anesthetic | Potency, µM (series often up to 77.5 µM), without a hit: at the highest dose activity change, negative = displacement, usual class: inhibitors | P02791 | 0.074% of 350,000 active | apoferritin/1-aminoanthracene competitive binding, fluorescence; note: potency is the fitted concentration of half-maximal effect; % is set by controls: 0 for no effect and ±100 for the full control effect; nearly all actives have a fitted effect of over 20% in size
Target sequence (P02791 2-175 limits assumed): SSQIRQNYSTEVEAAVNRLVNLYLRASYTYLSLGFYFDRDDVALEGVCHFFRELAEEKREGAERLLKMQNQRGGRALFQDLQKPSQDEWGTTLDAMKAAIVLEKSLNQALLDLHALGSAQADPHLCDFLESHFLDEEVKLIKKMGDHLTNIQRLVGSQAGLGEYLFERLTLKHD
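In PBS, apoferritin at 10 uM is loaded with 1-AMA from a 50% saturated solution. After 10 min of compound exposure at ambient temperature, reduced 535 nm fluorescence indicates probe displacement.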
KCNH2 3.1 inh – inhibitors of human KCNH2 3.1 potassium channel isoform | U2OS KCNH2 3.1, thallium flux FluxOr; hits give low values | activity change, % (tested at about 1.8 µM) | 0.95% of 340,000 active | AID 720553;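 active = maximum activity change below -70%; inconclusive = maximum activity change from -70% to -50%; inactive = maximum activity change above -50%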;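 note: thallium influx rate constant from kinetic fluorescence after stimulation buffer; % is set by controls: 0 for no effect and ±100 for the full control effect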
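Normalized rate constant (relative to positive and negative DMSO controls) derived from a 2 min kinetic fluorescence read after stimulation; U2OS cells expressing the 3.1 isoform via virus at 1.77 x 10^8 /mL.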
IDH1 R132H inh – inhibitors of human mutant IDH1 R132H; IDH1-R132H enzyme, NADPH consumption, diaphorase/resazurin fluorescence; Potency, µM (doses to about 76.6 µM), for inactives: top-dose activity change, negative = inhibition, actives largely listed as inhibitors; 0.093% of 390,000 active; AID 602179; note: potency is the fitted concentration of half-maximal effect; % is set by controls: 0 for no effect and ±100 for the full control effect; nearly all actives have a fitted effect of over 65% in size
Target sequence (O75874 whole entry R132H, stated change not applied): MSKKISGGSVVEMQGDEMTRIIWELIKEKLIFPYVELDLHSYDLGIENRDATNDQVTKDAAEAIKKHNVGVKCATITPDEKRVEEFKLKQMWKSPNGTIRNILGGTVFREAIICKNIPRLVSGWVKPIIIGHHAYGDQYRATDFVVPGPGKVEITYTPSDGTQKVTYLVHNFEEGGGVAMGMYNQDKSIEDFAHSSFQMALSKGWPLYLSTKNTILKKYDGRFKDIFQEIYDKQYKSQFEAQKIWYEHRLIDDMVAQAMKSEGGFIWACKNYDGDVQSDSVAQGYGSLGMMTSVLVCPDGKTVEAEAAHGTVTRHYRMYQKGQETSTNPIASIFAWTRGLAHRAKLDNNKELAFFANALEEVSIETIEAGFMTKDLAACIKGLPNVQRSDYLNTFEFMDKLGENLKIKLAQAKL
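IDH1-R132H (0.5 ug/mL) preincubated 30 min with compound, then NADPH (0.016 mM) and alpha-KG (2 mM) added; 80 min at RT, pH 7.5. Remaining NADPH coupled via diaphorase/resazurin to fluorescence (540/590 nm); concentration-response curves normalized to no-enzyme control.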
Active calls of the source: *; ? = inconclusive; nt = not tested or not shown. Shown are actives, neighbours in structure and some others; about 1.2% of the full set was active somewhere. Unless noted, calls come from the whole dose curve; as a rule, active = well fitted inhibition curve with a large enough effect; inconclusive = small, poorly fitted or top-dose-only effect; inactive = no such curve, though single readings can be large or run the other way.

SMILES	ASM inhibitor	hERG WT inh	Apoferritin bind	KCNH2 3.1 inh	IDH1 R132H inh
CSc1ccc(/C=N/NC(=O)CN2CCN(Cc3ccccc3)CC2)cc1	3%	-1	-10%	-73*	4%
CCCCOc1ccc(/C=N/NC(=O)c2nnn(-c3nonc3N)c2CN2CCCCCC2)cc1	?	-1	nt	-81*	6%
Cc1cc([N+](=O)[O-])cnc1NC(C)c1ccccc1 (centres undefined)	-3%	-2	8.9µM*	-3	1%
CCCCN(CC)C(=O)c1nn(C)c2c1CSc1ccccc1-2	nt	nt	-1%	nt	8%
CCC(CC)c1nnc(NC(=O)CC(C)c2ccccc2)s1 (centres undefined)	0%	-5	-14%	-72*	-2%
CCN(CC)c1ccc(/C=C(/C#N)c2nc3ccc(C)cc3[nH]2)c(OC(C)C)c1	?	-70*	-16%	?	-2%
NC(=S)N/N=C/c1cccc(Br)c1	-3%	-11	-18%	1	2%
COc1ccc(CC2(CO)CCN(Cc3ccc4c(c3)CCO4)CC2)cc1	-1%	-154*	-6%	-181*	1%
COc1ccc(Cl)cc1S(=O)(=O)n1ccnc1C(C)C	3%	2	-9%	-83*	-5%
CCC[N+](CC#Cc1ccccc1)(CCC)CC(=O)OC	0%	5	-7%	5	2%
NC(=O)c1cc(S(=O)(=O)NCc2cccs2)cs1	4%	-13	-7%	-70*	2%
CC1CCN(C(=O)CN2CCSc3ccccc32)CC1	nt	nt	-2%	nt	20%
Fc1cccc2sc(Nc3nnc(-c4ccccc4)o3)nc12	417%	-149*	1%	-13	8%
c1ccc2c(-c3c[nH]c4ccccc34)c3ccccc3nc2c1	-3%	2	-12%	-5	1%
N#Cc1ccc(OCC(O)CN2CCN(C(c3ccccc3)c3ccccc3)CC2)cc1 (centres undefined)	-1%	-84*	-4%	-100*	0%
Cc1ccc(C(=O)CSc2nnc(COc3ccccc3)o2)cc1	-2%	9	?	-10	12%
O=C(c1cc2sccc2n1Cc1ccccc1)N1CCCc2ccccc21	-9%	6	2%	-20	4%
COc1ccc2c(c1)[C@H]1[C@H](CO2)[C@H](c2ccccc2)[C@]2(C)C(=O)Nc3cc(Cl)ccc3C(=O)N12	-5%	-13	nt	-9	-1%
Cc1ccccc1C(=O)Nc1ccnn1C1CCN(CC2CC=CCC2)CC1 (centres undefined)	5%	-3	-6%	-44	1%
CN(C)c1cccc(C(=O)OCCCC(=O)c2ccc(F)cc2)c1	6%	-5	nt	-130*	6%
CN1C[C@@H]2C(c3ccc(C(F)(F)F)cc3)C3(c4ccc(C#N)cc4)CC2(C3)[C@H]1c1ccccc1 (some centres undefined)	-20%	-102*	24%	-92*	-11%
CCc1cccc(C)c1NC(=O)Cn1c(=O)cc(C(F)(F)F)c2c(C)nn(C)c21	nt	nt	-15%	nt	-11%
O=C(O)CCN1C(=O)c2ccccc2C1=O	1%	-13	0%	2	0%
CCCCCCCn1c(=N)n(CC(O)c2ccco2)c2ccccc21 (centres undefined)	9%	-38	-15%	-106*	10%
NCCC(O)(P(=O)(O)O)P(=O)(O)O	nt	nt	54%	nt	nt
SMILES	ASM inhibitor	hERG WT inh	Apoferritin bind	KCNH2 3.1 inh	IDH1 R132H inh
O=C(Oc1cccc(NC(=O)c2ccccc2Cl)c1)c1ccc([N+](=O)[O-])cc1	-8%	-186*	?	-13	2%
CCOC(=O)c1ccc(NC(=S)N(CCCN2CCCC(C)C2)Cc2cccs2)cc1 (centres undefined)	-1%	-89*	-8%	-80*	23%
CCOc1ccccc1C1c2[nH]c3ccccc3c2C[C@H]2C(=O)N(C3CCN(Cc4ccccc4)CC3)CC(=O)N12 (some centres undefined)	0%	-94*	13%	-102*	2%
Cc1cc2c(n1-c1ccc(C(=O)NCCc3ccc(Cl)cc3)cc1)CCC(C)C2 (centres undefined)	nt	nt	-21%	nt	0%
Cn1cc(CNCc2ccc(-n3cccn3)cc2)c(-c2ccccc2F)n1	4%	13	-14%	-7	0%
OCC1(CCc2ccccc2)CCN(Cc2c(F)ccc(F)c2F)CC1	4%	nt	-16%	-2	-2%
Cc1c(CCC(=O)NCCCn2ccnc2)c(=O)oc2c(C)c3oc4c(c3cc12)CCCC4	46%	-150*	-9%	-159*	?
COc1ccc(C(=O)NCC(=O)OCc2cc(=O)n3nc(C4CCCCC4)sc3n2)cc1	nt	nt	?	nt	-14%
Cc1ccc(CN2CCC(c3cc(-c4ccc(Cl)cc4)n[nH]3)CC2)cc1	-1%	-84*	-4%	-102*	4%
CCC(C)NC(=O)c1ccc2c(c1)nc1n2CCCCC1 (centres undefined)	nt	nt	16%	nt	0%
CCOc1ccccc1CNC(=O)C1CCN(Cc2cc3ccccc3n2Cc2ccccc2)CC1	nt	nt	50%	nt	2%
CCCCN(C(=O)c1cc(S(=O)(=O)N2CCOCC2)ccc1F)c1c(N)n(CCCC)c(=O)[nH]c1=O	28%	0	nt	-7	0%
N#Cc1ccc(OCC(O)CN2CCN(CC(O)COc3ccc(C#N)cc3)CC2)cc1 (centres undefined)	7%	-147*	9%	-107*	-2%
O=C(Nc1ccnn1C1CCN(C/C=C/c2ccccc2)CC1)C1CCCC1	11%	3	-10%	-80*	1%
C[C@@H]1CCCCO[C@H](CN(C)S(=O)(=O)c2cccs2)[C@H](C)CN([C@@H](C)CO)C(=O)c2cc(NC(=O)NC3CCCCC3)ccc2O1	nt	-9	nt	-99*	-7%
Nc1nc(CN2CCC(Cc3ccccc3)CC2)nc(Nc2ccccc2)n1	-1%	-90*	-19%	-87*	2%
NC1C(O)OC(CO)[C@@H](O)[C@@H]1O[C@H]1O[C@@H](C(=O)O)C(O)C(O)C1O (some centres undefined)	nt	nt	6%	nt	nt
O=C(NCc1ccccc1C(F)(F)F)C12CN(Cc3ccccc3)CC1C(c1ccc([N+](=O)[O-])cc1)=NO2 (centres undefined)	-6%	-33	2%	-118*	-5%
